Data on ten sequences can be found in PMC11006913.

Common to all, as to experiment: PBM; 200 nM protein, PBS
Common to all, as to settings: dsDNA, one strand shown

Test [1] has as its target T1, PAX4 (Homo sapiens, UniProt O43316 9-242, R200K).
T1 sequence: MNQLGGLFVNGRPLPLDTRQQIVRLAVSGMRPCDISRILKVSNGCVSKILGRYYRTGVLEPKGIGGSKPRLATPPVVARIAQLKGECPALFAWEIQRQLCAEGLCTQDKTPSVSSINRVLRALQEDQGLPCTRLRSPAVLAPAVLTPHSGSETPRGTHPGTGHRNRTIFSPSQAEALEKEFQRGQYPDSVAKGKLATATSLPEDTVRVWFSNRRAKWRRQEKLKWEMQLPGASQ

Test [2] addresses T2, PAX4 (Homo sapiens, UniProt O43316 9-242).
T2 sequence: T1 sequence with K192R

The target in test [3] is HOXA2 (Homo sapiens, UniProt O43364 129-215, R185T).
Chain of HOXA2 (Homo sapiens, UniProt O43364 129-215, R185T) (O43364 129-215 R185T): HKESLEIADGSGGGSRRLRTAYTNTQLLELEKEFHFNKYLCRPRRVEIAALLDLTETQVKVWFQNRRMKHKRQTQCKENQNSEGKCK
Test [4] addresses ALX3 (Homo sapiens, UniProt O95076 139-225, N203Q).
Test [5] concerns the target T3, PAX4 (Homo sapiens, UniProt O43316 9-242, R200Q).
T3 sequence: T1 sequence with K192Q

Test [6] has as its target HOXA2 (Homo sapiens, UniProt O43364 129-215, R185K).
For test [7], the target named is T4, PAX4 (Homo sapiens, UniProt O43316 9-242, F177V).
T4 sequence: T1 sequence with F169V, K192R

The target in test [8] is ALX3 (Homo sapiens, UniProt O95076 139-225).
Chain of ALX3 (Homo sapiens, UniProt O95076 139-225) (O95076 139-225): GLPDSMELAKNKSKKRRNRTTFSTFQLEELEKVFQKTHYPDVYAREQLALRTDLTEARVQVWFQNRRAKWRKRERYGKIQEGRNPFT
The target of test [9] is T5, PAX4 (Homo sapiens, UniProt O43316 9-242, F177Y).
T5 sequence: T1 sequence with F169Y, K192R

In test [10] the target is ALX3 (Homo sapiens, UniProt O95076 139-225, L168Q).
Chain of ALX3 (Homo sapiens, UniProt O95076 139-225, L168Q) (O95076 139-225 L168Q): as the sequence (O95076 139-225) above, with L30Q counted along it
Test [11] has as its target ALX3 (Homo sapiens, UniProt O95076 139-225, L168V).
The target in test [12] is T6, PAX4 (Homo sapiens, UniProt O43316 9-242, R227W).
T6 sequence: T1 sequence with K192R, R219W

The target in test [13] is HOXA2 (Homo sapiens, UniProt O43364 129-215, Y150S).
Chain of HOXA2 (Homo sapiens, UniProt O43364 129-215, Y150S) (O43364 129-215 Y150S): as the sequence (O43364 129-215 R185T) above, with Y22S, T57R counted along it
Test [14] addresses ALX3 (Homo sapiens, UniProt O95076 139-225, N203S).
For test [15], the target named is HOXA2 (Homo sapiens, UniProt O43364 129-215).
Chain of HOXA2 (Homo sapiens, UniProt O43364 129-215) (O43364 129-215): as the sequence (O43364 129-215 R185T) above, with T57R counted along it
Test [16] addresses HOXD13 (Homo sapiens, UniProt P35453 263-343, T313R).
The target in test [17] is HOXD13 (Homo sapiens, UniProt P35453 263-343).
Chain of HOXD13 (Homo sapiens, UniProt P35453 263-343) (P35453 263-343): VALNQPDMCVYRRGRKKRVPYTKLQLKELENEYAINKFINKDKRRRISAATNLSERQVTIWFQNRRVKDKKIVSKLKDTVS
Test [18] concerns the target HOXD13 (Homo sapiens, UniProt P35453 263-343, T313A).
A further test addresses PITX2 (Homo sapiens, UniProt Q99697 72-157).
The target of test [19] is HOXB9 (Homo sapiens, UniProt P17482 171-250).
Chain of HOXB9 (Homo sapiens, UniProt P17482 171-250) (P17482 171-250): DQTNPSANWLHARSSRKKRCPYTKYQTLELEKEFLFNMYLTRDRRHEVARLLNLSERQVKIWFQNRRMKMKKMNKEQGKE
The target in test [20] is HOXB9 (Homo sapiens, UniProt P17482 171-250, R186Q).
Chain of HOXB9 (Homo sapiens, UniProt P17482 171-250, R186Q) (P17482 171-250 R186Q): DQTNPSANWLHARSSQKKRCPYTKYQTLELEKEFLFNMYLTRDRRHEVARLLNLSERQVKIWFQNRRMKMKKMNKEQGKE
The target of another test is T7, NKX2-6 (Homo sapiens, UniProt A6NCS4 118-204, R150C).
T7 sequence: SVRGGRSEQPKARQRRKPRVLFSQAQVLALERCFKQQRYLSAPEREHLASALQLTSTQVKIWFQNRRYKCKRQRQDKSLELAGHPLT

In test [21] the target is MSX2 (Homo sapiens, UniProt P35548 130-214, R199I).
Chain of MSX2 (Homo sapiens, UniProt P35548 130-214, R199I) (P35548 130-214 R199I): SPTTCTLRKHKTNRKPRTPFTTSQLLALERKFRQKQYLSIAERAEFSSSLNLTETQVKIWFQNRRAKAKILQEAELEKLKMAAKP
Test [22] deals with MSX2 (Homo sapiens, UniProt P35548 130-214).
Chain of MSX2 (Homo sapiens, UniProt P35548 130-214) (P35548 130-214): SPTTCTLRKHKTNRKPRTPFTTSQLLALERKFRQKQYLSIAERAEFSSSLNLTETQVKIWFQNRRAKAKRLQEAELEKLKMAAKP
In test [23] the target is MSX2 (Homo sapiens, UniProt P35548 130-214, F161Y).
Chain of MSX2 (Homo sapiens, UniProt P35548 130-214, F161Y) (P35548 130-214 F161Y): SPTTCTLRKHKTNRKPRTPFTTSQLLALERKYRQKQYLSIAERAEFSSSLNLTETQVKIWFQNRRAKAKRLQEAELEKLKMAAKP

Substitutions are numbered along the chain they refer to.

Chain of HOXA2 (Homo sapiens, UniProt O43364 129-215, R185K) (O43364 129-215 R185K): as the sequence (O43364 129-215 R185T) above, with T57K counted along it
Chain of ALX3 (Homo sapiens, UniProt O95076 139-225, N203Q) (O95076 139-225 N203Q): as the sequence (O95076 139-225) above, with N65Q counted along it
Chain of ALX3 (Homo sapiens, UniProt O95076 139-225, N203S) (O95076 139-225 N203S): as the sequence (O95076 139-225) above, with N65S counted along it
Chain of ALX3 (Homo sapiens, UniProt O95076 139-225, L168V) (O95076 139-225 L168V): as the sequence (O95076 139-225) above, with L30V counted along it
Chain of HOXD13 (Homo sapiens, UniProt P35453 263-343, T313A) (P35453 263-343 T313A): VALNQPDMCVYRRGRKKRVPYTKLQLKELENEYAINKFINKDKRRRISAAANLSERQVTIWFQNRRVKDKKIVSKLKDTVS
Chain of HOXD13 (Homo sapiens, UniProt P35453 263-343, T313R) (P35453 263-343 T313R): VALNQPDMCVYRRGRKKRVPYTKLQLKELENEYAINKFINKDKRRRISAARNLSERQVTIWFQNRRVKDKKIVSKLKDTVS

For the sequence GGGGGGGA, the binding signal with PAX4 [1] was 9.06 upbm affinity estimate (log intensity, higher = more binding, comparable within an allelic series); in the test with PAX4 [2], 9.13 upbm affinity estimate (log intensity, higher = more binding, comparable within an allelic series); with HOXA2 [3], 6.89 upbm affinity estimate (log intensity, higher = more binding, comparable within an allelic series); with ALX3 [4] it was 7.53 upbm affinity estimate (log intensity, higher = more binding, comparable within an allelic series); with PAX4 [5] it was 9.12 upbm affinity estimate (log intensity, higher = more binding, comparable within an allelic series); in the test with HOXA2 [6], 9.81 upbm affinity estimate (log intensity, higher = more binding, comparable within an allelic series). Further, the binding signal was 9.01 upbm affinity estimate (log intensity, higher = more binding, comparable within an allelic series) with PAX4 [7]; 7.53 upbm affinity estimate (log intensity, higher = more binding, comparable within an allelic series) with ALX3 [8]; 9.15 upbm affinity estimate (log intensity, higher = more binding, comparable within an allelic series) with PAX4 [9]; 7.42 upbm affinity estimate (log intensity, higher = more binding, comparable within an allelic series) with ALX3 [10]; 7.45 upbm affinity estimate (log intensity, higher = more binding, comparable within an allelic series) with ALX3 [11]; 9.15 upbm affinity estimate (log intensity, higher = more binding, comparable within an allelic series) with PAX4 [12]. Further, the binding signal with HOXA2 [13] was 10.2 upbm affinity estimate (log intensity, higher = more binding, comparable within an allelic series); with ALX3 [14] it was 7.55 upbm affinity estimate (log intensity, higher = more binding, comparable within an allelic series); with HOXA2 [15], 7.05 upbm affinity estimate (log intensity, higher = more binding, comparable within an allelic series).
Consider CAAGCCCC, for which the binding signal is 9.27 upbm affinity estimate (log intensity, higher = more binding, comparable within an allelic series) with PAX4 [1]; 9.32 upbm affinity estimate (log intensity, higher = more binding, comparable within an allelic series) in the test with PAX4 [2]; 9.5 upbm affinity estimate (log intensity, higher = more binding, comparable within an allelic series) with HOXD13 [16]; 9.37 upbm affinity estimate (log intensity, higher = more binding, comparable within an allelic series) with PAX4 [5]; 9.54 upbm affinity estimate (log intensity, higher = more binding, comparable within an allelic series) with HOXD13 [17]; 9.26 upbm affinity estimate (log intensity, higher = more binding, comparable within an allelic series) with PAX4 [7]. Also, the binding signal with PAX4 [9] was 9.29 upbm affinity estimate (log intensity, higher = more binding, comparable within an allelic series); with HOXD13 [18], 9.61 upbm affinity estimate (log intensity, higher = more binding, comparable within an allelic series); with PAX4 [12], 9.3 upbm affinity estimate (log intensity, higher = more binding, comparable within an allelic series).
With GCGCCACC, the binding signal in the test with PAX4 [1] is 9.38 upbm affinity estimate (log intensity, higher = more binding, comparable within an allelic series); with PAX4 [2], 9.4 upbm affinity estimate (log intensity, higher = more binding, comparable within an allelic series); with PAX4 [5] it was 9.4 upbm affinity estimate (log intensity, higher = more binding, comparable within an allelic series); with PITX2 it was 7.93 upbm affinity estimate (log intensity, higher = more binding, comparable within an allelic series); with PAX4 [7], 9.23 upbm affinity estimate (log intensity, higher = more binding, comparable within an allelic series); with PAX4 [9], 9.26 upbm affinity estimate (log intensity, higher = more binding, comparable within an allelic series). Also, in the test with PAX4 [12], the binding signal was 9.32 upbm affinity estimate (log intensity, higher = more binding, comparable within an allelic series).
With TAAAGTAA, the binding signal with PAX4 [1] was 10.7 upbm affinity estimate (log intensity, higher = more binding, comparable within an allelic series); with PAX4 [2] it was 10.9 upbm affinity estimate (log intensity, higher = more binding, comparable within an allelic series); in the test with PAX4 [5], 10.8 upbm affinity estimate (log intensity, higher = more binding, comparable within an allelic series).
On to CCCTAATA, for which the binding signal in the test with PAX4 [1] was 11.3 upbm affinity estimate (log intensity, higher = more binding, comparable within an allelic series); in the test with PAX4 [2], 11.6 upbm affinity estimate (log intensity, higher = more binding, comparable within an allelic series); with HOXB9 [19] it was 10.3 upbm affinity estimate (log intensity, higher = more binding, comparable within an allelic series); with ALX3 [4] it was 8.25 upbm affinity estimate (log intensity, higher = more binding, comparable within an allelic series); with PAX4 [5], 11.2 upbm affinity estimate (log intensity, higher = more binding, comparable within an allelic series); with PAX4 [7] it was 10.2 upbm affinity estimate (log intensity, higher = more binding, comparable within an allelic series). For the same sequence, the binding signal is 10.9 upbm affinity estimate (log intensity, higher = more binding, comparable within an allelic series) in the test with ALX3 [8]; 10.5 upbm affinity estimate (log intensity, higher = more binding, comparable within an allelic series) with PAX4 [9]; 8.97 upbm affinity estimate (log intensity, higher = more binding, comparable within an allelic series) in the test with ALX3 [10]; 10.2 upbm affinity estimate (log intensity, higher = more binding, comparable within an allelic series) with HOXB9 [20]; 8.89 upbm affinity estimate (log intensity, higher = more binding, comparable within an allelic series) in the test with ALX3 [11]; 10.6 upbm affinity estimate (log intensity, higher = more binding, comparable within an allelic series) with PAX4 [12]. In the test with ALX3 [14], the binding signal is 8.32 upbm affinity estimate (log intensity, higher = more binding, comparable within an allelic series).
Regarding CCCCGGAG, the binding signal with PAX4 [1] is 9.33 upbm affinity estimate (log intensity, higher = more binding, comparable within an allelic series); in the test with PAX4 [2], 9.37 upbm affinity estimate (log intensity, higher = more binding, comparable within an allelic series); with NKX2-6, 9.25 upbm affinity estimate (log intensity, higher = more binding, comparable within an allelic series); with PAX4 [5], 9.35 upbm affinity estimate (log intensity, higher = more binding, comparable within an allelic series); with PAX4 [7], 9.22 upbm affinity estimate (log intensity, higher = more binding, comparable within an allelic series); with PAX4 [9], 9.27 upbm affinity estimate (log intensity, higher = more binding, comparable within an allelic series). Further, in the test with PAX4 [12], the binding signal is 9.32 upbm affinity estimate (log intensity, higher = more binding, comparable within an allelic series).
As for AAAATCAG, the binding signal with PAX4 [1] was 10.5 upbm affinity estimate (log intensity, higher = more binding, comparable within an allelic series); with PAX4 [2] it was 10.7 upbm affinity estimate (log intensity, higher = more binding, comparable within an allelic series); in the test with PAX4 [5], 10.6 upbm affinity estimate (log intensity, higher = more binding, comparable within an allelic series); with PAX4 [7], 10.1 upbm affinity estimate (log intensity, higher = more binding, comparable within an allelic series).
Consider CCGCCCCG, for which the binding signal was 9.25 upbm affinity estimate (log intensity, higher = more binding, comparable within an allelic series) with PAX4 [1]; 9.35 upbm affinity estimate (log intensity, higher = more binding, comparable within an allelic series) with PAX4 [2]; 9.69 upbm affinity estimate (log intensity, higher = more binding, comparable within an allelic series) with NKX2-6; 9.16 upbm affinity estimate (log intensity, higher = more binding, comparable within an allelic series) in the test with PAX4 [5]; 9.13 upbm affinity estimate (log intensity, higher = more binding, comparable within an allelic series) in the test with PAX4 [7]; 9.21 upbm affinity estimate (log intensity, higher = more binding, comparable within an allelic series) with PAX4 [9]. Besides, the binding signal with PAX4 [12] is 9.44 upbm affinity estimate (log intensity, higher = more binding, comparable within an allelic series).
As to AGGGGGCC, the binding signal in the test with PAX4 [1] was 8.96 upbm affinity estimate (log intensity, higher = more binding, comparable within an allelic series); with PAX4 [2], 9.02 upbm affinity estimate (log intensity, higher = more binding, comparable within an allelic series); with HOXA2 [3], 7.23 upbm affinity estimate (log intensity, higher = more binding, comparable within an allelic series); with MSX2 [21] it was 9.51 upbm affinity estimate (log intensity, higher = more binding, comparable within an allelic series); with PAX4 [5], 9.05 upbm affinity estimate (log intensity, higher = more binding, comparable within an allelic series); with HOXA2 [6], 10.2 upbm affinity estimate (log intensity, higher = more binding, comparable within an allelic series). Further, the binding signal was 9.04 upbm affinity estimate (log intensity, higher = more binding, comparable within an allelic series) with PAX4 [7]; 9.64 upbm affinity estimate (log intensity, higher = more binding, comparable within an allelic series) with MSX2 [22]; 9.04 upbm affinity estimate (log intensity, higher = more binding, comparable within an allelic series) with PAX4 [9]; 9.59 upbm affinity estimate (log intensity, higher = more binding, comparable within an allelic series) with MSX2 [23]; 9.1 upbm affinity estimate (log intensity, higher = more binding, comparable within an allelic series) in the test with PAX4 [12]; 10.2 upbm affinity estimate (log intensity, higher = more binding, comparable within an allelic series) in the test with HOXA2 [13]. Moreover, the binding signal in the test with HOXA2 [15] is 7.17 upbm affinity estimate (log intensity, higher = more binding, comparable within an allelic series).
As for TGAATTAA, the binding signal with PAX4 [1] is 11.8 upbm affinity estimate (log intensity, higher = more binding, comparable within an allelic series); with PAX4 [2] it was 12.3 upbm affinity estimate (log intensity, higher = more binding, comparable within an allelic series); with HOXA2 [3], 11.1 upbm affinity estimate (log intensity, higher = more binding, comparable within an allelic series); with PAX4 [5], 11.9 upbm affinity estimate (log intensity, higher = more binding, comparable within an allelic series); in the test with PITX2 it was 11.2 upbm affinity estimate (log intensity, higher = more binding, comparable within an allelic series); with HOXA2 [6], 12.5 upbm affinity estimate (log intensity, higher = more binding, comparable within an allelic series). The binding signal with PAX4 [7] was 10.6 upbm affinity estimate (log intensity, higher = more binding, comparable within an allelic series); with PAX4 [9], 11.1 upbm affinity estimate (log intensity, higher = more binding, comparable within an allelic series); with HOXA2 [13], 10.8 upbm affinity estimate (log intensity, higher = more binding, comparable within an allelic series); with HOXA2 [15], 11.1 upbm affinity estimate (log intensity, higher = more binding, comparable within an allelic series).
